About 79,000 compounds went through this panel and 15% of them were active in at least one assay; those are over-represented in the sample as a whole. Unmarked numbers belong to inactive results. Calls of active or inactive are those of the source. Cut-off read from the data, not from the text of the source: active = growth inhibition above about 70%; inactive = the rest.
Tests used:
[1] = NCI Yeast Anticancer Drug Screen. Data for the rad50 strain (AID 155);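 note: 0% = growth of vehicle-only cultures of the same strain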; conditions: S. cerevisiae rad50 strain growth inhibition, hits give high values
Procedure, shortened: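 Relative growth inhibition (compound vs vehicle) was measured in yeast with a defined repair-gene alteration.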

[2] = NCI Yeast Anticancer Drug Screen. Data for the mec2-1 strain (AID 157); conditions: S. cerevisiae mec2-1 strain, hits give high values
Procedure, shortened: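 Mutant yeast (mec2-1) grown with compound; growth inhibition relative to vehicle control reported.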

[3] = NCI Yeast Anticancer Drug Screen. Data for the sgs1 mgt1 strain (AID 161);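 note: 0% = growth of cultures given vehicle only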; conditions: S. cerevisiae sgs1 mgt1 strain, hits give high values
Procedure, shortened: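 This yeast growth screen uses a strain with defined DNA-repair lesions; compound-treated growth is compared with vehicle-treated growth.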

[4] = NCI Yeast Anticancer Drug Screen. Data for the cln2 rad14 strain (AID 165);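 note: 0% = growth equal to vehicle treated cultures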; conditions: S. cerevisiae cln2 rad14 strain, hits give high values
Procedure, shortened: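 Readout is yeast growth inhibition versus vehicle-treated controls, using a strain with cln2 and rad14 alterations exposed to compound.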

[5] = NCI Yeast Anticancer Drug Screen. Data for the bub3 strain (AID 167); conditions: S. cerevisiae bub3 mutant strain, hits give high values
Procedure, shortened: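 Screening used yeast with an engineered genetic alteration affecting cell cycle control. Compound-exposed cultures were compared with vehicle cultures, and reduced growth was taken as inhibition.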

[6] = NCI Yeast Anticancer Drug Screen. Data for the mlh1 rad18 strain (AID 175); conditions: S. cerevisiae mlh1 rad18 strain growth inhibition, hits give high values
Procedure, shortened: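 Genetically defined yeast (DNA repair-deficient) exposed to compounds; growth inhibition determined relative to vehicle.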

[7] = at 5.0 µM (retest, dose inferred, filed as 0.5)
[8] = at 50.0 µM (retest, dose inferred, filed as 5.0)

Compound	growth inhibition [1, 7]	growth inhibition [1, 8]	growth inhibition ([1]; at 50.0 µM)	growth inhibition [2, 7]	growth inhibition [2, 8]	growth inhibition ([2]; at 50.0 µM)	growth inhibition [3, 7]	growth inhibition [3, 8]	growth inhibition ([3]; at 50.0 µM)	growth inhibition [4, 7]	growth inhibition [4, 8]	growth inhibition ([4]; at 50.0 µM)	growth inhibition [5, 7]	growth inhibition [5, 8]	growth inhibition ([5]; at 50.0 µM)	growth inhibition [6, 7]	growth inhibition [6, 8]	growth inhibition ([6]; at 50.0 µM)
COC1CCC(O)C(CO)O1 (configuration not stated)	100% (active)	99% (active)	99.5% (active)	100% (active)	99% (active)	99.6% (active)	100% (active)	99% (active)	99.7% (active)	100% (active)	99% (active)	99.6% (active)	99% (active)	99% (active)	99.5% (active)	99% (active)	99% (active)	99.5% (active)
O=c1cccccc1[O-].O=c1cccccc1[O-].O=c1cccccc1[O-].[Sm+3]	33%	33%	91.7% (active)	19%	19%	92.5% (active)	21%	21%	90.5% (active)	17%	17%	90.2% (active)	11%	11%	93% (active)	14%	14%	90.4% (active)
O=C1OCc2cccc3cccc1c23	7%	84% (active)	88.5% (active)	9%	43%	38.6%	4%	29%	70.3% (active)	8%	38%	36.5%	11%	69%	27.8%	5%	36%	62%
O=C1NOCC1N=Cc1cc(Cl)ccc1O (configuration not stated)	9%	65%	75.8% (active)	3%	30%	16.9%	-7%	35%	26.9%	0%	38%	23.4%	6%	61%	58.9%	9%	78% (active)	84% (active)
CC(=O)N(C1=C(Cl)C(=O)c2ccccc2C1=O)c1ccc(Cl)cc1	98% (active)	99% (active)	97.8% (active)	99% (active)	99% (active)	95.3% (active)	100% (active)	99% (active)	99.2% (active)	95% (active)	99% (active)	78% (active)	97% (active)	99% (active)	79.8% (active)	99% (active)	99% (active)	96.7% (active)
Cc1cc(Cl)c(O)c(-c2cc(-c3cccc([N+](=O)[O-])c3)c3c(N)[nH]c(=S)nc3n2)c1	-6%	46%	28.6%	-6%	23%	23.2%	3%	38%	20.3%	12%	33%	55%	-5%	45%	-6.15%	5%	50%	25.8%
Cc1ccc(S(=O)(=O)NC(=O)CC2CCCCC2)cc1	14%	89% (active)	91.2% (active)	9%	93% (active)	76.5% (active)	-9%	94% (active)	79.1% (active)	-4%	91% (active)	76.7% (active)	17%	94% (active)	79% (active)	22%	96% (active)	91.5% (active)
Cc1ccsc1/C=N/Nc1ccc2ccccc2n1	30%	72% (active)	78% (active)	20%	74% (active)	59.5%	44%	97% (active)	86.8% (active)	47%	91% (active)	50.6%	42%	95% (active)	79% (active)	25%	84% (active)	23.4%
O=C(O)C(Br)C(Br)c1ccccc1[N+](=O)[O-] (configuration not stated)	15%	81% (active)	96.5% (active)	8%	60%	89% (active)	20%	79% (active)	95% (active)	21%	72% (active)	77.2% (active)	3%	79% (active)	96% (active)	11%	85% (active)	92% (active)

Reference: PubChem BioAssay (NCI)
